Records with an inconclusive call do not appear. Active and inactive are the calls of the source. Unless noted, calls follow the shape of the dose curve; as a rule, active = well fitted curve in the direction sought with a large enough effect in the repeat runs; inconclusive = weak or mixed curves; inactive = no such curve, though single readings can be large; an effect the other way counts as inactive or inconclusive.
Assays:
[1] = qHTS assay for small molecule agonists of the p53 signaling pathway (AID 651631; calls by dose curve; also: nearly all actives have a fitted effect of over 15% in size)
In short: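 We treat p53RE-bla HCT-116 cells with compounds for 16 h at 37 °C, add LiveBLAzer B/G FRET substrate for 2 h at room temperature, and measure fluorescence intensity.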

[2] = qHTS assay for small molecules that induce genotoxicity in human embryonic kidney cells expressing luciferase-tagged ATAD5 (AID 651632); also: nearly all actives have a fitted effect of over 15% in size
In short: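 Genotoxicity read-out via ATAD5-luciferase: HEK293T cells, 16 hr compound incubation at 37C, Amplite detection.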

[3] = qHTS assay for small molecule agonists of the p53 signaling pathway - cell viability (AID 651633; calls by dose curve;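 also: p53RE-bla HCT reporter cells with a stable beta-lactamase p53 reporter; series mostly up to about 83 µM; nearly all actives have a fitted effect of over 30% in size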)
In short: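 p53RE-bla cells were treated with compound for 16 hours at 37 C. Cytotoxicity was then measured as CellTiter-Glo luminescence after 30 min at room temperature.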

[4] = qHTS assay for small molecules that induce genotoxicity in human embryonic kidney cells expressing luciferase-tagged ATAD5 - cell viability (AID 651634; calls by dose curve; also: nearly all actives have a fitted effect of over 25% in size)
In short: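 Live-cell protease activity (CellTiter-Fluor, fluorescence) indicates viability. HEK293T cells with luciferase-tagged ATAD5; 15.5 hr compound treatment at 37C.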

[5] = qHTS assay for small molecule disruptors of the mitochondrial membrane potential - cell viability (AID 720634; calls by dose curve;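 also: human HepG2 liver cancer cells; series mostly up to about 83 µM; nearly all actives have a fitted effect of over 20% in size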)
In short: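 Human hepatoma HepG2 cells were treated for 1 hr with test chemicals, then given m-MPI dye and CellTiter-Glo. Cell viability reflects luminescence proportional to cellular ATP.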

[6] = qHTS assay for small molecule disruptors of the mitochondrial membrane potential (AID 720635)
In short: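 HepG2 cells exposed to compound 1 hr at 37C, then Mito-MPS dye 30 min. Ratio read of aggregate (540/590 nm) versus monomer (490/535 nm) fluorescence.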

[7] = qHTS assay to test for compound auto fluorescence at 590 nm (red) in HepG2 cells (AID 720674)
In short: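 HepG2 cells, 2,000 per well in MEM with 10% FBS, attached overnight at 37 C, then got 23 nL compound or DMSO. After 1 hr at 37 C, 5% CO2, red fluorescence was read at 540/590 nm against Rose Bengal sodium as reference.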

[8] = qHTS assay to test for compound auto fluorescence at 535 nm (green) in HepG2 cells (AID 720675)
[9] = qHTS assay to test for compound auto fluorescence at 460 nm (blue) in HEK293 cells (AID 720678)
In short: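 HEK293 cells (2,000 per well, medium with 10% dialyzed FBS) attached for 4-5 hr at 37C, then received compound and stood overnight at 37C, 5% CO2. Blue fluorescence was read at Ex/Em 405/460 nm and expressed relative to triamterene.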

[10] = qHTS assay to test for compound auto fluorescence at 590 nm (red) in HEK293 cells (AID 720679)
In short: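 HEK293 cells (2,000/well, medium with 10% dialyzed FBS) attached for 4-5 hr at 37C, received 23 nL compound and were incubated overnight at 37C, 5% CO2. Red fluorescence was then read at 540/590nm Ex/Em, referenced to Rose Bengal sodium.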

[11] = qHTS assay to test for compound auto fluorescence at 535 nm (green) in HEK293 cells (AID 720680)
[12] = qHTS assay to test for compound auto fluorescence at 460 nm (blue) in HEK293 cell free culture (AID 720681)
In short: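 Compounds were added to cell-free DMEM with 10% FBS and fluorescence read directly. The blue channel used 405 nm excitation and 460 nm emission, with triamterene as the reference fluorophore.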

[13] = qHTS assay to test for compound auto fluorescence at 535 nm (green) in HEK293 cell free culture (AID 720682)
In short: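 Green-channel intensity (Ex/Em 485/535 nm) was recorded from compound-treated wells containing only DMEM with 10% FBS. Fluorescein provided the equivalency standard.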

[14] = qHTS assay to test for compound auto fluorescence at 590 nm (red) in HEK293 cell free culture (AID 720683)
In short: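 Cell-free wells of DMEM with 10% FBS received compound, and intrinsic fluorescence was read at excitation/emission 540/590 nm. Values expressed as equivalence to Rose Bengal sodium.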

[15] = qHTS assay to test for compound auto fluorescence at 590 nm (red) in HepG2 cell free culture (AID 720684)
In short: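 Compound was pinned into wells holding MEM with 10% FBS and no cells, and red fluorescence was read at Ex/Em 540/590 nm. Signal is expressed as auto fluorescence equivalency relative to Rose Bengal sodium.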

[16] = qHTS assay to test for compound auto fluorescence at 460 nm (blue) in HepG2 cell free culture (AID 720685)
In short: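 Compound (23 nL) or DMSO pinned into cell-free MEM with 10% FBS; blue fluorescence read at 405/460 nm excitation/emission, expressed as auto-fluorescence equivalency to triamterene.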

[17] = qHTS assay to test for compound auto fluorescence at 535 nm (green) in HepG2 cell free culture (AID 720686)
[18] = qHTS assay to test for compound auto fluorescence at 460 nm (blue) in HepG2 cells (AID 720687)
In short: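 HepG2 cells in MEM with 10% FBS, attached overnight at 37 C, were exposed to compound or DMSO for 1 hr at 37 C, 5% CO2. Blue fluorescence was read at 405/460 nm, with triamterene as reference fluorophore.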

[19] = target: Glucocorticoid receptor (Homo sapiens) (UniProt P04150); assay: qHTS assay to identify small molecule agonists of the glucocorticoid receptor (GR) signaling pathway (AID 720691; active = well fitted activation curve with a large enough effect in the signal ratio in the repeat runs, not every such curve was filed as active; the % refers to the signal ratio)
Chain of Glucocorticoid receptor (Homo sapiens) (P04150 whole entry, looked up): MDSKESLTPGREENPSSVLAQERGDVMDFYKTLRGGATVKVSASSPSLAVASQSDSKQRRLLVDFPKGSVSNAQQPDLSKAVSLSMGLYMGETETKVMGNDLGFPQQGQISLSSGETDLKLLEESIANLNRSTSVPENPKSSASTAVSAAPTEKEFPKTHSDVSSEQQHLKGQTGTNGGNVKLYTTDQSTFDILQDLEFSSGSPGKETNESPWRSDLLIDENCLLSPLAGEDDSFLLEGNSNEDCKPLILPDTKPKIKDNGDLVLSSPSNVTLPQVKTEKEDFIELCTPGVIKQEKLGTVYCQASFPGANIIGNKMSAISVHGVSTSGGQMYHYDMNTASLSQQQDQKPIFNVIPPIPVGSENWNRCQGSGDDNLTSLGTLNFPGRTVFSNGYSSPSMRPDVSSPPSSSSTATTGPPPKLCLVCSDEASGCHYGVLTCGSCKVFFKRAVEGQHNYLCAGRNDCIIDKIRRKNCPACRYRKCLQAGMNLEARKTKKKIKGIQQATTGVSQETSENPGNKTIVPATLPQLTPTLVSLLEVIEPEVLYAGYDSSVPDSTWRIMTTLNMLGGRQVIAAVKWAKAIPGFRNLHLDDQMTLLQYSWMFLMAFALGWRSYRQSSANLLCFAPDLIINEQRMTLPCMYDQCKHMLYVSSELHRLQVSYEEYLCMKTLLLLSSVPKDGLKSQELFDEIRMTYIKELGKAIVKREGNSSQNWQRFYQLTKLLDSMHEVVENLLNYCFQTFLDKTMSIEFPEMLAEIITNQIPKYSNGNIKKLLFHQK
In short: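 Beta-lactamase reporter activity, read as fluorescence intensity, was measured in GR-bla HeLa cells exposed to compounds for 18 h at 37 C and then loaded with LiveBLAzer B/G FRET substrate for 2 h at room temperature.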

[20] = target: Glucocorticoid receptor (Homo sapiens) (UniProt P04150); assay: qHTS assay to identify small molecule antagonists of the glucocorticoid receptor (GR) signaling pathway (AID 720692; active = well fitted inhibition curve with a large enough effect in the signal ratio in the repeat runs, not every such curve was filed as active; the % refers to the signal ratio)
In short: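 Fluorescence from cleaved LiveBLAzer B/G FRET substrate reports GRE-driven beta-lactamase in HeLa cells; compounds are tested against 5 nM dexamethasone (final) over 18 h at 37 C, substrate incubation 2 h at room temperature.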

Measured: Potency

COP(N)(=O)SC (stereo not given)
inactive: all assays above

CN=C=S
not listed: [8] | [19] | [20]
inactive: all other assays above

CCc1cccc(C)c1N(C(=O)CCl)C(C)COC (stereo not given)
not listed: [19] | [20]
inactive: all other assays above

CCCCCCCCCl
not listed: [6] | [20]
inactive: all other assays above

CC(C)(C)C(O)(CCc1ccc(Cl)cc1)Cn1cncn1 (stereo not given)
not listed: [6] | [13] | [20]
inactive: all other assays above

O=[N+]([O-])c1ccc(Oc2ccc(Cl)cc2Cl)cc1
not listed: [6] | [13] | [20]
inactive: all other assays above

C=CCO
not listed: [6] | [8] | [20]
inactive: all other assays above

c1ccc(-c2ccccc2)cc1
not listed: [6]
inactive: all other assays above

CN(C)CCO
not listed: [6] | [8] | [20]
inactive: all other assays above

CCCC1COC(Cn2cncn2)(c2ccc(Cl)cc2Cl)O1 (stereo not given)
not listed: [6]
inactive: all other assays above

CNC(=O)Oc1ccccc1OC(C)C
not listed: [6] | [8] | [20]
inactive: all other assays above

COC(=O)NC(=S)Nc1ccccc1NC(=S)NC(=O)OC
not listed: [6] | [8]
inactive: all other assays above

ClCCBr
not listed: [6] | [8] | [19] | [20]
inactive: all other assays above

CC(C)(Cl)Cl
not listed: [6] | [8] | [13] | [20]
inactive: all other assays above

CCNc1nc(NC(C)(C)C)nc(SC)n1
not listed: [6] | [13]
inactive: all other assays above

c1ccc(OP(Oc2ccccc2)Oc2ccccc2)cc1
not listed: [6] | [13]
inactive: all other assays above

Cc1ccc(N)cc1N
not listed: [6] | [9] | [12] | [18]
inactive: all other assays above

CCN(CC)c1ccccc1
not listed: [6] | [13] | [20]
inactive: all other assays above

CCOP(OCC)OCC
not listed: [6] | [8] | [19] | [20]
inactive: all other assays above

O=S(=O)(c1ccc(O)cc1)c1ccc(O)cc1
not listed: [6] | [8]
inactive: all other assays above

c1ccc2c(c1)Oc1ccccc1O2
not listed: [6] | [20]
inactive: all other assays above

CC(Br)C(=O)O (stereo not given)
not listed: [6] | [13]
inactive: all other assays above

OC(O)C(Cl)(Cl)Cl
not listed: [6] | [13] | [19] | [20]
inactive: all other assays above

O=c1[nH]c(=O)[nH]c(=O)[nH]1
not listed: [6] | [8] | [20]
inactive: all other assays above

O=C(O)c1ccccn1
not listed: [6] | [13] | [20]
inactive: all other assays above

Cc1cc(-c2cc(C)c(N)c(C)c2)cc(C)c1N
not listed: [6] | [8] | [20]
inactive: all other assays above

CC(C)NC(=O)N1CC(=O)N(c2cc(Cl)cc(Cl)c2)C1=O
not listed: [6] | [19] | [20]
inactive: all other assays above

Nc1ccc(Oc2ccc(N)cc2)cc1
not listed: [6] | [13]
inactive: all other assays above

CCOC(=O)c1ccccc1C(=O)OCC
not listed: [6] | [13] | [20]
inactive: all other assays above

CCCCN(CC)C(=O)SCCC
not listed: [6]
inactive: all other assays above

CCCCCOC(=O)c1ccccc1C(=O)OCCCCC
not listed: [6] | [20]
inactive: all other assays above

COC(=O)NS(=O)(=O)c1ccc(N)cc1
not listed: [6] | [8]
inactive: all other assays above

CC(NC(C)(C)C)C(=O)c1cccc(Cl)c1 (stereo not given)
not listed: [6] | [13] | [20]
inactive: all other assays above

O=c1[nH]c2ccccc2c(=O)o1
not listed: [6]
inactive: all other assays above

Source: PubChem BioAssay (Tox21)
